Results taken from the supplement of paper PMC11732987, “Enantioselective OTUD7B fragment discovery through chemoproteomics screening and high-throughput optimisation” (Communications Chemistry, 2025).

Columns and labels:
Assay in all cases: log2 ratio of Biotin-Ahx-Ub-VS probe labelling (fragment/DMSO); higher = less target engagement (more negative = stronger competition), active = hit call of the paper (q ≤ 0.05, log2 ratio ≤ -1)
Settings in all cases: compound concentration: 200 uM; treatment time: 3 h
USP16 = USP16 (UniProt Q9Y5T5)
Sequence of USP16 (Q9Y5T5 whole entry, looked up, the tested form may be a part): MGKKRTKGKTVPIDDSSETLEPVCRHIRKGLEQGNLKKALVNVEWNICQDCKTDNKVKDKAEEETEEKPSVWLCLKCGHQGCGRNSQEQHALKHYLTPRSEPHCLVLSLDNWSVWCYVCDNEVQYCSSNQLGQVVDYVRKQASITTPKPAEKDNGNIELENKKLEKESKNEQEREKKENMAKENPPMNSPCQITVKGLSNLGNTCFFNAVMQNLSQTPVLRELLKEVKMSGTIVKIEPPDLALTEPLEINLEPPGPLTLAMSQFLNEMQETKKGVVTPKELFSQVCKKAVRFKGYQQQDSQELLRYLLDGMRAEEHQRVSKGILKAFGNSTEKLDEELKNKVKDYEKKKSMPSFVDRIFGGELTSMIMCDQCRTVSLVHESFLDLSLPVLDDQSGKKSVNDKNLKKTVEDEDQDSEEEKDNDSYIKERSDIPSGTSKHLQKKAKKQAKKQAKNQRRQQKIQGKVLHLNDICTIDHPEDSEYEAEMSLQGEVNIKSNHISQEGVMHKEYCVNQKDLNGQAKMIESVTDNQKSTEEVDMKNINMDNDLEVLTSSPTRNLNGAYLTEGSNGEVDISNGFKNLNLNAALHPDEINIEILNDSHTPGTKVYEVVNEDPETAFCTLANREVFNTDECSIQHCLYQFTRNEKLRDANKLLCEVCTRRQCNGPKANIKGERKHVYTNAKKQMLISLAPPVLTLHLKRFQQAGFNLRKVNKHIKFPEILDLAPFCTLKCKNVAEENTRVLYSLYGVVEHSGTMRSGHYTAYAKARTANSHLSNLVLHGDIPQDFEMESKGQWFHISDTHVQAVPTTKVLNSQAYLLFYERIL
Outline: (§1)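 Global-median-normalised Spectronaut label-free quantities were compared by unpaired t-test, and values are average log2 ratios of fragment over vehicle. Only proteins with ≥2 unique peptides were used. HEK293T lysate (495 µg per sample) was treated in triplicate with fragment at 200 µM or vehicle for 3 h and then with Biotin-Ahx-Ub-VS at 0.5 µM final for 1 h. Labelled DUBs were then NeutrAvidin-enriched, digested with LysC and trypsin, and run by diaPASEF LC-MS/MS.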

USP19 = target: T1, USP19 (UniProt O94966)
T1 sequence (whole entry): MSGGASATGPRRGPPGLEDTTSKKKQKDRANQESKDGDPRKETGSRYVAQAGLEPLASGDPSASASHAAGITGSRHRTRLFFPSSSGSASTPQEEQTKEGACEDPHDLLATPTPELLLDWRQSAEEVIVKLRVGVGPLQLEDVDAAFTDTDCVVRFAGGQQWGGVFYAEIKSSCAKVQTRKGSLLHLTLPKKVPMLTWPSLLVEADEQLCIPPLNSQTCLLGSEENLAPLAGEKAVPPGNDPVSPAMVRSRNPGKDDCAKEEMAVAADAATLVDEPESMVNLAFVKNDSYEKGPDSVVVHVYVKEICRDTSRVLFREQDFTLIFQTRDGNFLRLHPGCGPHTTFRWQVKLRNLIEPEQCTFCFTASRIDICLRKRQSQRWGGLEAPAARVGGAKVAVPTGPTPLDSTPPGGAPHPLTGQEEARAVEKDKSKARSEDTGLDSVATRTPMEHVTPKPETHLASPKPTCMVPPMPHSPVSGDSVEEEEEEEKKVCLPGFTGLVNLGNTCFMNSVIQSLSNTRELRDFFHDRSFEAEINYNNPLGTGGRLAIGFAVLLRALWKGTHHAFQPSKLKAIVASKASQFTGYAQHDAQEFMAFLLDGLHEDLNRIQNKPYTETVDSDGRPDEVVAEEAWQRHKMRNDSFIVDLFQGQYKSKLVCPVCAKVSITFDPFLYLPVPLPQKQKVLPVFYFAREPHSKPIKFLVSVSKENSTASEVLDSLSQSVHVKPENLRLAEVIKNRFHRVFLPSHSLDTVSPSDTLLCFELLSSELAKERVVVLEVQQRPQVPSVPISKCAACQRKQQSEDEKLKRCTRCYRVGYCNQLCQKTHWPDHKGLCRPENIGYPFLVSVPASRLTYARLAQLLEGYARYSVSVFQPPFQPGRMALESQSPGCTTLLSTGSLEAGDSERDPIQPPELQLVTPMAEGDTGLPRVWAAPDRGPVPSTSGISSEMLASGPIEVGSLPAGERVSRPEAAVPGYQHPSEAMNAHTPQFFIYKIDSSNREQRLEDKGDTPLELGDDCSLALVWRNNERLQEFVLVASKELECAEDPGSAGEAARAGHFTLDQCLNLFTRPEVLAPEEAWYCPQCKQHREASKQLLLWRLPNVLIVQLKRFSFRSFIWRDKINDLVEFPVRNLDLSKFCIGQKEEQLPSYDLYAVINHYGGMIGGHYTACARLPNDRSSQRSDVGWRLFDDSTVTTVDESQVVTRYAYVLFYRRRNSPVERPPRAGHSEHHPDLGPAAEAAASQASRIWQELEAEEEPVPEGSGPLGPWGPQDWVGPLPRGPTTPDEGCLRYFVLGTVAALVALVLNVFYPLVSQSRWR
Outline: as §1

USP24 = USP24 (UniProt Q9UPU5)
Sequence of USP24 (Q9UPU5 whole entry): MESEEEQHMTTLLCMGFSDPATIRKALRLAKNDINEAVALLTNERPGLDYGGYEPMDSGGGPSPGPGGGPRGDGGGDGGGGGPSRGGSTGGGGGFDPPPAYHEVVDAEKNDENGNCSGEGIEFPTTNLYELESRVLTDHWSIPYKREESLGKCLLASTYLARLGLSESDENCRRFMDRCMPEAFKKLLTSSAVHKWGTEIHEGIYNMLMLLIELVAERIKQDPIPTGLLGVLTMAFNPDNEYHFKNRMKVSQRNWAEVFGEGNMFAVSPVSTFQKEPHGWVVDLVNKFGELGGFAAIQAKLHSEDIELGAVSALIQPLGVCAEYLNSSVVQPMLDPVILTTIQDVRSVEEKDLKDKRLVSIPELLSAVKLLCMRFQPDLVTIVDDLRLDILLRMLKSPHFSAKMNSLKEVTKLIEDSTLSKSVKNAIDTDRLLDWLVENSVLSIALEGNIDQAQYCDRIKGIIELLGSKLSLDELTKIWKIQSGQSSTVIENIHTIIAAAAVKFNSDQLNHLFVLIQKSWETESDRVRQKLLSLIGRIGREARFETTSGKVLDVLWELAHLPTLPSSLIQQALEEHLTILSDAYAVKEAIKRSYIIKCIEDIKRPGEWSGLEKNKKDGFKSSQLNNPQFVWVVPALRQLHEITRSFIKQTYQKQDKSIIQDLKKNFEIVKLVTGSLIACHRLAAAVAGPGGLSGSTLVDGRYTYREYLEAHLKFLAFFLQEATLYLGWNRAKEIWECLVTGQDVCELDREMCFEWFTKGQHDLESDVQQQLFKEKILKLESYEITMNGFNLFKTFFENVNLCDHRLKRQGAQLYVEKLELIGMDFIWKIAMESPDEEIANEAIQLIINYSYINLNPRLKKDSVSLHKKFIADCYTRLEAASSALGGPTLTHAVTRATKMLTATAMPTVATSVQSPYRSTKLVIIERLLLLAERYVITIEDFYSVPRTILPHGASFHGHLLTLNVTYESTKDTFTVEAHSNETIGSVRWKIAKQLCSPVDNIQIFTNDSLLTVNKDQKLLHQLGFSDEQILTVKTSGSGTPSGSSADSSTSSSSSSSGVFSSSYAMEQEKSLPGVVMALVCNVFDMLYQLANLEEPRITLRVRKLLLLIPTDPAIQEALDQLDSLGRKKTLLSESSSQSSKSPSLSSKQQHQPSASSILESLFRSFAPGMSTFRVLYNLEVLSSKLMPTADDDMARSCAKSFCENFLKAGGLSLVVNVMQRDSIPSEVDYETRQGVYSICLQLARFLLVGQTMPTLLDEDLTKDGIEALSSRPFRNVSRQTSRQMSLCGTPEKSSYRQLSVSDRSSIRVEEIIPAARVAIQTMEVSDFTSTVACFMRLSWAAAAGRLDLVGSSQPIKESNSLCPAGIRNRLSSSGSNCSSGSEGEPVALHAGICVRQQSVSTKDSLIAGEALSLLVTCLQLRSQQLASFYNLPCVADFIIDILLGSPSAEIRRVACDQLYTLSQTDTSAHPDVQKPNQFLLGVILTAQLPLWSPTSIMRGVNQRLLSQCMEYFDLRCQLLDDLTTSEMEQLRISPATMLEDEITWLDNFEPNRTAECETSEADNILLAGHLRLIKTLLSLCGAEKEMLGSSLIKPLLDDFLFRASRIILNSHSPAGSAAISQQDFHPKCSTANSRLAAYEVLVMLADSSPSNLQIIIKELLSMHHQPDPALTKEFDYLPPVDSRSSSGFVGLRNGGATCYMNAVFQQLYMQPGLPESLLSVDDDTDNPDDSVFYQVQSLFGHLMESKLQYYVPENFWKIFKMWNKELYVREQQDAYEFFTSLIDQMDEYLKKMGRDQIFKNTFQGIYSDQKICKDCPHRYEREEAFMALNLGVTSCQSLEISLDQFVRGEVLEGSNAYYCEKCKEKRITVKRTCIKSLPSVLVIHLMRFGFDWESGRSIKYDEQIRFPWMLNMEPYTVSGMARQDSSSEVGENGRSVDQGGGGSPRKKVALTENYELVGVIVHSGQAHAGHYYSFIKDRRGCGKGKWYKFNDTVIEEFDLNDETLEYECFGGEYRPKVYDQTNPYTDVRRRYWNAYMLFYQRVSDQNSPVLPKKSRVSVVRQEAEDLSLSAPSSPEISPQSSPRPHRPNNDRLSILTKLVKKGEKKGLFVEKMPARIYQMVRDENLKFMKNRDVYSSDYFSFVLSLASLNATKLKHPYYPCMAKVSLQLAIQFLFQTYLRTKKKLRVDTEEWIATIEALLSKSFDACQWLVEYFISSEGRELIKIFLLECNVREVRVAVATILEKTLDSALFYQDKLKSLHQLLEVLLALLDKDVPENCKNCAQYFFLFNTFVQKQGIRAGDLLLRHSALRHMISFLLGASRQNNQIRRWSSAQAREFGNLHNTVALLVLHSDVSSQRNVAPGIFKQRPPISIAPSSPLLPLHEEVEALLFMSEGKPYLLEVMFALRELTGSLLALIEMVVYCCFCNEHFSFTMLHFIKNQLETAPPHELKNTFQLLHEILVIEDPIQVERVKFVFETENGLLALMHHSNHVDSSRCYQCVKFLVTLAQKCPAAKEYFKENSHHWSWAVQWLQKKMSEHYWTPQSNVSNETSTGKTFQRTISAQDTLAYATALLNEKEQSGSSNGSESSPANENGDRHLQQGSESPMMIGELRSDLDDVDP
Outline: as §1

USP25 = target: T2, USP25 (UniProt Q9UHP3)
T2 sequence (whole entry): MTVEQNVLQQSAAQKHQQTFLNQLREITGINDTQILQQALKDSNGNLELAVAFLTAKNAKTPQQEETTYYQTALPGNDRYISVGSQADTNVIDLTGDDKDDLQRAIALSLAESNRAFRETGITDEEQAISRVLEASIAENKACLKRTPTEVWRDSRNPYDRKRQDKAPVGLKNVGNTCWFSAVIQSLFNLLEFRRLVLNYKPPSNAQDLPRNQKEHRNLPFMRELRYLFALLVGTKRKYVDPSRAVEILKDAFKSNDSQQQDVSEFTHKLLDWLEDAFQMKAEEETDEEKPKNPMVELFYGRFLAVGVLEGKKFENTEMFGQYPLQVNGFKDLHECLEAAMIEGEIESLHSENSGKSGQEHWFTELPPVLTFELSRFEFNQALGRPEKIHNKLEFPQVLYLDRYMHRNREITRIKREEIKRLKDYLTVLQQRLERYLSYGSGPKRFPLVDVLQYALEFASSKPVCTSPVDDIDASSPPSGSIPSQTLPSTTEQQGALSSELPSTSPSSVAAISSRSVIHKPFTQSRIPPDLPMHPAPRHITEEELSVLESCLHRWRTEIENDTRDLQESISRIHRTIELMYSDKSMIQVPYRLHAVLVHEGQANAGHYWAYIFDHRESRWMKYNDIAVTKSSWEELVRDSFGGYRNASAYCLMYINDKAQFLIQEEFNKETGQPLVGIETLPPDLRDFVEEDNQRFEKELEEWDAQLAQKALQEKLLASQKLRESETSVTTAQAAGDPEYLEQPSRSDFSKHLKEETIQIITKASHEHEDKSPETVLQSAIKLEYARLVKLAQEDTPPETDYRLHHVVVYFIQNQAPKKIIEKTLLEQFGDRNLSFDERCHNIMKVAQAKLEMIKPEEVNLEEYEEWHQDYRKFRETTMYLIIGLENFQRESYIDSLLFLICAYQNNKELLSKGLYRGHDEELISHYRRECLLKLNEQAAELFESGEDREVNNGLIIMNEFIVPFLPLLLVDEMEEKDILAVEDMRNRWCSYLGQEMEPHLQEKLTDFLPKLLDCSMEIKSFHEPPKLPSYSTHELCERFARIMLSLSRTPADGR
Outline: as §1

USP28 = target: T3, USP28 (UniProt Q96RU2)
T3 sequence (whole entry): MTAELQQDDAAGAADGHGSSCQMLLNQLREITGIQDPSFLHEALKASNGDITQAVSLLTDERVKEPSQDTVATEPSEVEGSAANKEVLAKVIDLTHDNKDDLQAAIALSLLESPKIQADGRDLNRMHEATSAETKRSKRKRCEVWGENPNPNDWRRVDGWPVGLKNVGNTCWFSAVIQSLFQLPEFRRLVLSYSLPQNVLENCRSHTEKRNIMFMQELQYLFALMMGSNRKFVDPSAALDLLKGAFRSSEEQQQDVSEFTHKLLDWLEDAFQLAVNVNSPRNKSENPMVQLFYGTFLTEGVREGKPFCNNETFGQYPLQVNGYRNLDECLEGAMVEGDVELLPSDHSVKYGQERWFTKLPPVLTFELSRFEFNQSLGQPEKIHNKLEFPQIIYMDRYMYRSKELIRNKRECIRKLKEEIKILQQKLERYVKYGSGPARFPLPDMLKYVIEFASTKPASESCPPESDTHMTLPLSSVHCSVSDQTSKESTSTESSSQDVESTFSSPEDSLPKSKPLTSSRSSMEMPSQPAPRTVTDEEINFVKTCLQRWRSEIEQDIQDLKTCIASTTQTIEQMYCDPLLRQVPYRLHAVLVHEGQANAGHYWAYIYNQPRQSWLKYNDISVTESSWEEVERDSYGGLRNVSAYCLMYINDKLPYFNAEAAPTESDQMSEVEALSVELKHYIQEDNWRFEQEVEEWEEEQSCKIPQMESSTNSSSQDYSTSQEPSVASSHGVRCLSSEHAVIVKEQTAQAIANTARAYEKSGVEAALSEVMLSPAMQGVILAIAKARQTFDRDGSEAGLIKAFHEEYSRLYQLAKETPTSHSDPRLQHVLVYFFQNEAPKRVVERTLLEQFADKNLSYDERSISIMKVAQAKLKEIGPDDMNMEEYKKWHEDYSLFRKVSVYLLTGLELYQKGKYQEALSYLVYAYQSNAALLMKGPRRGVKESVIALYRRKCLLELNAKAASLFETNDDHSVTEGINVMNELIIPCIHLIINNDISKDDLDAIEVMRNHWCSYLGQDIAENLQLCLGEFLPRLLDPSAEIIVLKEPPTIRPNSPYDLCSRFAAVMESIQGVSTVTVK
Outline: as §1

Measured: log2 ratio of Biotin-Ahx-Ub-VS probe labelling

Cc1noc(C)c1CNC(=O)CCl
inactive: USP16 -0.591 | USP19 -0.666 | USP24 -0.8 | USP25 -0.554 | USP28 -0.971
